# This is part of a sample that, as a whole, favours compounds with a hit. Of some 83,000 tested, about 20% had one in any assay.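 Testing used 96-well plates and a 48-hour single-concentration exposure. Example: -40 means 40% of the starting cells died.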 Unmarked numbers belong to inactive results. Calls of active or inactive are those of the source. Rule for the calls: active = growth percent below 10; inactive = the rest.
# Experiments:
# Assay in all cases: NCI-60 one-dose screen, 48 h (100 = growth as untreated, 0 = no growth, -100 = all killed)
# Conditions in all cases: 10 µM unless noted
# [1] = tested on: SR leukemia
# [2] = tested on: RPMI-8226 leukemia
# [3] = tested on: OVCAR-8 ovarian
# [4] = tested on: OVCAR-5 ovarian
# [5] = tested on: SK-OV-3 ovarian
# [6] = tested on: IGROV1 ovarian
# [7] = tested on: OVCAR-3 ovarian
# [8] = tested on: NCI/ADR-RES ovarian
# [9] = tested on: OVCAR-4 ovarian
# [10] = tested on: HS 578T breast
Structure (SMILES),growth [1],growth [2],growth [3],growth [4],growth [5],growth [6],growth [7],growth [8],growth [9],growth [10]
CCOC(=O)CSSCC(=O)OCC,88.7%,98.6%,101%,108%,102%,110%,110%,110%,,
CCOC(=O)c1ccc2n1CCCc1cnc(NC(C)=O)nc1-2,,99.1%,103%,94.1%,106%,107%,107%,108%,104%,99.6%
Cc1ccc([C@@H]2C[C@H](O)Cc3ccccc3N2)s1,96.4%,102%,99.1%,97.7%,98.6%,100%,111%,104%,,
N#Cc1c2ncccc2c2nnc3cc(Cl)c(Cl)cc3n12,70.2%,,87.6%,90.1%,104%,72.9%,70.2%,99.8%,108%,
Cc1sc(NC(=O)c2ccc(C(C)(C)C)cc2)c(C(=O)O)c1C,62.8%,47.2%,56.5%,94%,103%,70.9%,71.7%,58.9%,,
CC([C@H]1CC=C2C3CCC4=C[C@@H](N(C)C)CC[C@]4(C)C3CC[C@@]21C)N(C)C (some centres not stated),71.5%,,85.3%,86.3%,80.3%,50.8%,42%,68.8%,8.25% (active),61%
COC(=O)CC(=O)C(=O)OC,93.1%,101%,105%,108%,,108%,,106%,108%,105%
Cc1cc2cn3c4ccc(O)cc4nc(N)c3c2cc1C,-23.5% (active),-20.1% (active),5.39% (active),28.9%,,3% (active),16.5%,9.17% (active),,-16.3% (active)
CN1CCN(Cc2ccc(NC(=O)c3ccc(C#Cc4c(N)ncc5ccc(F)cc45)cc3)cc2C(F)(F)F)CC1,,-43.3% (active),-28.4% (active),-52.8% (active),64%,-50.6% (active),-25.9% (active),-12.3% (active),-19.9% (active),29.9%
O=C1/C(=C/c2ccc(Cl)cc2)CCC/C1=C\c1ccc(Cl)cc1,48.7%,-0.252% (active),68.9%,96.7%,88%,62.6%,55.8%,87.2%,,
CC1Cc2cc(F)ccc2-n2cccc21 (configuration not stated),114%,111%,99.5%,95%,101%,92%,109%,107%,,
Cc1cc2cn3c4ccc(O)cc4[nH]c(=O)c3c2cc1C,-16.1% (active),-37% (active),-13.2% (active),32.6%,,-1.79% (active),,3.46% (active),,-31.8% (active)
O=C(Nc1ccc(-n2cc(-c3ccncc3)c(-c3ccc(Cl)c(O)c3)n2)cc1)c1cc(Cl)cc(Cl)c1,15.8%,,58.5%,64.6%,54.9%,63%,85.6%,54.1%,91.8%,-14.5% (active)
CCCCCCCCC/C(=N\NC(=O)c1ccncc1)c1ccc(O)c(O)c1O,6.56% (active),27.1%,13.8%,48.6%,24.3%,24.9%,25.6%,7.59% (active),,
COc1cccc(-c2cc(-c3cc4ccccc4oc3=O)nc(N)n2)c1,92.3%,108%,111%,98.2%,,70%,,105%,,80.8%
O=C(N/N=C\c1ccc(Cl)cc1)C(=O)N/N=C\c1ccc(Cl)cc1,90.7%,95.7%,102%,105%,92.4%,88.7%,123%,104%,,
CC1(c2ccc(Br)cc2)NC(=O)NC1=O (configuration not stated),,113%,97.9%,104%,103%,102%,104%,103%,104%,101%
CCCCCCCCC(=O)Nc1ccc(O)cc1,,82.3%,95%,106%,100%,93.7%,102%,82.9%,95.3%,103%
CCCCCCCCCCCCCCCCCC(=O)Nc1ccc(O)cc1,,77.8%,91.3%,117%,98.8%,105%,103%,95.4%,104%,104%
Cn1cnc2nc[nH]c2c1=S,,101%,105%,94.8%,105%,113%,115%,101%,108%,102%

Structure (SMILES),growth [1],growth [2],growth [3],growth [4],growth [5],growth [6],growth [7],growth [8],growth [9],growth [10]
COc1cc(NC(=O)CSc2nc3ccc(Cl)cc3c(=O)n2-c2ccc(F)cc2)cc(OC)c1OC,,39.2%,88.8%,88.7%,87.6%,86.6%,80.6%,81%,77.2%,75%
COc1cc2oc(-c3ccc(NC(=O)c4ccccc4)cc3)cc(=O)c2c(OC)c1OC,,73.7%,77.9%,86.6%,101%,84.2%,92.9%,89.4%,64.6%,80.7%
CN(CCC#N)c1ccc(/C=C(\C#N)c2cccc(C(F)(F)F)c2)cc1,,57.4%,76.1%,76.9%,98.1%,65.7%,69.4%,40.3%,68.3%,89.2%
COc1ccc(-c2nc(N)n(C(=S)Nc3ccccc3)n2)cc1,,99%,97.8%,111%,94.7%,99.4%,103%,102%,109%,87.2%
CN1CCN(Cc2ccc(NC(=O)c3cncc(C#Cc4c(N)ncc5ccc(F)cc45)c3)cc2C(F)(F)F)CC1,,5.38% (active),53.8%,-84.6% (active),60%,11%,63.2%,48.2%,36.1%,-8.53% (active)
CSc1nc(N)n2nccc2n1,,106%,98.5%,114%,105%,105%,106%,105%,103%,105%
C/C=C/C/C=C/[C@H](C)C[C@H](O)[C@@H]1C[C@@H]2O[C@H]2/C=C/[C@H](O)[C@@H](O)/C=C/C[C@H](C)CC(=O)O1,,42.8%,63.7%,93.4%,102%,78.9%,84.9%,71.6%,88.9%,11%
Cc1nnc(/N=C2\NC(=O)/C(=C/C=C/c3ccccc3)S2)s1,,44.8%,49.5%,88.3%,58.3%,51.8%,38.5%,44.8%,48.5%,71.7%
O=C(/C=C/c1cccc(O)c1)c1cccc(-n2cc(-c3ccc(Cl)cc3)[nH]c2=O)c1,,-53.2% (active),-2.92% (active),-47.3% (active),37.7%,-42.9% (active),-79.7% (active),3.39% (active),10.4%,-48.4% (active)
CC/C(=N\Nc1nc2ccccc2n1C)c1ccccn1,,10.4%,15.5%,29%,11.6%,13.6%,25.8%,-5.99% (active),11.5%,48.4%
CC(=O)Nc1nc(C)c(C(=O)NN)s1,,120%,111%,100%,102%,95%,104%,98.6%,118%,86%
COc1cccc2c1n([O-])c1cccc(OC)c1[n+]2=O,,31.8%,52.8%,18.2%,90.8%,-46.3% (active),164%,61.1%,50.2%,99%
CC(=O)NCCN,,105%,93.4%,102%,116%,111%,113%,113%,115%,103%
C/C=C(/C)C(=O)OC1C=C(CO)C(=O)C(OC(=O)/C(C)=C\C)C1C(C)C (configuration not stated),,-39.4% (active),-22.7% (active),-76.6% (active),16.4%,-77% (active),-89.1% (active),-6.28% (active),-48.8% (active),28.8%
COc1cc2c(cc1OC)C(Cc1cc(OC)c(OC)cc1[N+](=O)[O-])=NCC2,,78.1%,98%,73.6%,89.8%,98.1%,95.4%,81.8%,91.6%,87.8%
Cc1ccc(C(=O)Nc2ccc(CN3CCN(C)CC3)c(C(F)(F)F)c2)cc1C#Cc1cncc2ncccc12,,-53.5% (active),-76.8% (active),-93.9% (active),-12.6% (active),-82.7% (active),24.8%,4.19% (active),-87.5% (active),-32.4% (active)
Oc1ccccc1\C=N/N=C/C=C/c1ccccc1,,107%,103%,112%,87.9%,101%,96.3%,102%,97.7%,106%
C=C(NC(=O)[C@H](C(C)C)N(C)c1cccc2[nH]ccc12)C(=O)OC,,6.33% (active),102%,101%,101%,111%,103%,108%,103%,102%
CCN(CC)CCOC(=O)c1cccnc1,,91.4%,97.6%,96.4%,96.1%,103%,107%,101%,90.1%,92%
O=C(O)/C(Br)=C/c1c[nH]c2ccc(Br)cc12,,114%,106%,90.6%,171%,98.2%,105%,102%,59.7%,105%

Structure (SMILES),growth [1],growth [2],growth [3],growth [4],growth [5],growth [6],growth [7],growth [8],growth [9],growth [10]
Nc1cc(N)c2nc(-c3ccccc3)c(NCCc3ccc(Cl)c(Cl)c3)nc2c1,,-60.6% (active),-90.6% (active),-76.9% (active),-80.7% (active),-77.8% (active),-91.2% (active),-54.3% (active),-85.5% (active),-22.7% (active)
CNc1nc2ncn(C)c2c(=O)[nH]1,,97.4%,104%,86.7%,104%,94.2%,113%,92.6%,93.8%,105%
Cc1ccc(C(=O)C(Br)C(Br)c2ccccc2)cc1 (configuration not stated),,48.2%,96.6%,102%,114%,62.5%,61.7%,105%,71.9%,98.2%
Cc1ccc(C(=O)Nc2ccc(CN3CCN(C)CC3)c(C(F)(F)F)c2)cc1C#Cc1cnc(N)c2ccc(C#N)cc12,,20.2%,27.8%,98.4%,2.3% (active),16.3%,61.2%,49.8%,48.8%,47.4%
COc1cc(C(=O)Nc2ccc(N(C)C)cc2)cc(OC)c1OC,,97.7%,92.2%,94.7%,85.7%,93.7%,101%,87.3%,93.1%,95.5%
CCOc1ccc(Br)cc1/C=C(\C#N)c1ccc([N+](=O)[O-])cc1,,84.7%,70%,94.6%,44.4%,71.4%,65.8%,85.2%,45.2%,7.59% (active)
COc1cc(N2C(=O)C=CC2=O)ccc1N1C(=O)C=CC1=O,,103%,110%,103%,110%,115%,104%,106%,102%,102%
C/C=C(/C)C(=O)OC1C=C(CO)C(=O)C(OC(=O)C2(C)OC2C)C1C(C)C (configuration not stated),,-37.4% (active),4.08% (active),-40% (active),44.3%,-31.2% (active),-46.9% (active),6.41% (active),13.6%,30.9%
O=S(=O)(O)CCI,,115%,113%,108%,111%,110%,114%,105%,105%,100%
Cc1ncc(C(=O)Nc2ccc(CN3CCN(C)CC3)c(C(F)(F)F)c2)cc1C#Cc1c(N)ncc2ccc(F)cc12,,-43.6% (active),-74.8% (active),-45.3% (active),41.4%,-76% (active),-23.4% (active),-29.7% (active),-58.6% (active),-1.46% (active)
COC(=O)c1cc(O)c2cc3c(cc2c1-c1cc(OC)c(OC)c(OC)c1)OCO3,,4.51% (active),45.8%,45%,22.2%,44%,8.41% (active),3.4% (active),71.3%,-2% (active)
COC(=O)C1CC(=O)N(C(=O)Nc2ccc(Cl)cc2Cl)C1 (configuration not stated),,98.9%,99.1%,101%,88.4%,107%,111%,99.6%,117%,82.9%
COc1ccc(-c2nc(Nc3nc4ccccc4[nH]3)nc(N)c2C#N)cc1,,94%,103%,104%,102%,59.1%,111%,103%,102%,129%
C=CCN(C)C,,117%,106%,109%,115%,104%,118%,106%,115%,98.1%
O=C(Nc1cccc2[nH]c(C(F)(F)F)nc12)c1ccc(F)cc1,,30.4%,90.1%,99.6%,98.8%,85.8%,66%,92.1%,80.3%,77.3%
CCCC(=O)NNc1[nH]c(-c2ccc(OC)cc2)cc1C(=O)OCC,,98.4%,110%,95.7%,113%,18.1%,90%,106%,117%,97.7%
Cc1ncc(C(=O)Nc2ccc(CN3CCN(C)CC3)c(C(F)(F)F)c2)cc1C#Cc1c(N)ncc2ccccc12,,-47.5% (active),-85.7% (active),-92.6% (active),-2.88% (active),-77.1% (active),-68.9% (active),-70% (active),-58.8% (active),-25.5% (active)
CC1(C)CC(=O)C2=C(C1)Oc1nc(N)c(C#N)c(N)c1C2c1ccc(F)cc1 (configuration not stated),,163%,106%,105%,115%,500%,121%,122%,102%,103%
OCCN1CCCN(CCCN2c3ccccc3Sc3ccc(C(F)(F)F)cc32)CC1,,42.2%,91%,83.9%,77.3%,41.3%,78.7%,73.5%,54.4%,29.1%

# — PubChem BioAssay (NCI)
